# Assay results as given in PubChem BioAssay AID720700 (The Scripps Research Institute Molecular Screening Center, 2013).
# The campaign covered roughly 370,000 compounds. About 3,100 (0.84%) were called active. Cut-off read from the data, not from the text of the source: active = inhibition above about 9.5%; inactive = the rest. This excerpt belongs to a sample that is enriched for actives.
# Molecular target: 1-phosphatidylinositol 4,5-bisphosphate phosphodiesterase gamma-1 (Homo sapiens) (UniProt P19174)
# Sequence (P19174 whole entry, looked up): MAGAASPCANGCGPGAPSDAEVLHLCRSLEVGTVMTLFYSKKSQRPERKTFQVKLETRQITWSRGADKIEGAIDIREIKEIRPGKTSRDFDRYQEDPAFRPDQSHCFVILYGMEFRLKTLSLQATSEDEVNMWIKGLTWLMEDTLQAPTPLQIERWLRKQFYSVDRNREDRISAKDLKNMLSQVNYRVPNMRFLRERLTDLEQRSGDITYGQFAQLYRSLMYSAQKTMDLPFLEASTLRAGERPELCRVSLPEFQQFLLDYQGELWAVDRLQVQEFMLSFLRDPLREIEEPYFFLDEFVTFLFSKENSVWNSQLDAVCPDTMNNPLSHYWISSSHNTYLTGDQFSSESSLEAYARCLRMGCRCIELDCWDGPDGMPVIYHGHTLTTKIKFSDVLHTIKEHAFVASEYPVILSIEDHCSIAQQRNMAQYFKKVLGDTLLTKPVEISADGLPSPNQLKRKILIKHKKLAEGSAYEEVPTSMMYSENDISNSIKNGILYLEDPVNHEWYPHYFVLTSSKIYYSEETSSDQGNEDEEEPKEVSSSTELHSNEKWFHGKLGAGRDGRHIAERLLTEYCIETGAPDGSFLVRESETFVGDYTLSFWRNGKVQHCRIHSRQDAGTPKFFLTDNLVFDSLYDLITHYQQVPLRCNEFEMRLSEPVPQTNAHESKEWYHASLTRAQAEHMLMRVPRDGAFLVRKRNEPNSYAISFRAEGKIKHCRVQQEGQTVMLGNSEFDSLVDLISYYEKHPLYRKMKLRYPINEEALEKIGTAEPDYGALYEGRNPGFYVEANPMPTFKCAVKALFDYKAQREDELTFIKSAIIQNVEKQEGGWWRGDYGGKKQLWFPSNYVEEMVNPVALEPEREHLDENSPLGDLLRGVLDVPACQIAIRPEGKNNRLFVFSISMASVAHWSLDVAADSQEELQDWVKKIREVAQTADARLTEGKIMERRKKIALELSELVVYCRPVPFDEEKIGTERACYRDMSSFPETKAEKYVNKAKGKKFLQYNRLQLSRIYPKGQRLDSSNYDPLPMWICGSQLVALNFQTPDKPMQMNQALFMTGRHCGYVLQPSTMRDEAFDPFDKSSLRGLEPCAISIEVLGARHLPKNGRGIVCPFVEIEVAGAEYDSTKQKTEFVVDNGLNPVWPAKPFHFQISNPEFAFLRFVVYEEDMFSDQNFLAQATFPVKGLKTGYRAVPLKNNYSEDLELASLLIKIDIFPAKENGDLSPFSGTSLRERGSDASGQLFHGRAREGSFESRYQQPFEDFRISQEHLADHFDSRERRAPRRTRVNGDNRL
# Assay: blockers of human PLCG1 activity – biochemical, fluorescence, purified enzyme, primary screen (AID 720700)
# Conditions: purified PLC-gamma1, fluorogenic substrate, at 12.2 µM, stronger effect = higher value
row,SMILES,inhibition
1,COc1ccc(C2C(C(C)=O)=C(O)C(=O)N2c2nccs2)cc1 (configuration not stated),-25.2% (inactive)
2,O=C1C(=O)N(Cc2ccc(-c3ccsc3)cc2)c2ccc(OC(F)(F)F)cc21,-5.5% (inactive)
3,COC(=O)[C@]1(S(=O)(=O)c2ccccc2)C[C@@H]2ON=C(c3ccc(OC)cc3)[C@@H]2C1,-2.22% (inactive)
4,COC(=O)NNC1=CC(=O)CC(C)(C)C1,-1.76% (inactive)
5,Nn1c(SCC(=O)Nc2ccc(S(N)(=O)=O)cc2)nnc1-c1n[nH]c2c1CCC2,3.04% (inactive)
6,O=C1NC2(CCCCCC2)C(=O)N1CCS(=O)(=O)Oc1ccccc1,1.93% (inactive)
7,COC(=O)[C@]12C[C@H](CC(=O)NCCc3ccccc3OC)C(=O)N(Cc3ccco3)C1=C[C@H](C(C)C)O[C@@H]2C1CC1,-0.19% (inactive)
8,CC(C)C(C#CC1CC1)N(Cc1ccc2c(c1)OCO2)C(N)=NC(=O)/C=C/c1cccc(C(F)(F)F)c1 (configuration not stated),0.02% (inactive)
9,Cc1cccc(NC(=O)C[C@H]2CC[C@H]3[C@@H](COc4ccc(NC(=O)Nc5ccccc5)cc4C(=O)N3C)O2)c1,3.76% (inactive)
10,O=C(COC(=O)Cc1ccccc1F)NCCc1ccccc1,-0.55% (inactive)
11,COc1ccc(N2CC(C(=O)NCCS(=O)(=O)N3CCN(c4ccccc4)CC3)CC2=O)cc1 (configuration not stated),4.62% (inactive)
12,C=CS(=O)(=O)N(Cc1nnn(Cc2ccccc2)c1Br)[C@H](C(=O)OC)C(C)C,2.5% (inactive)
13,COc1ccc(-n2c(SCC(=O)Nc3ccc(C)c(Cl)c3)nc3ccccc3c2=O)cc1,5.06% (inactive)
14,CC(=O)c1c(C)[nH]c(C(=O)OCC(=O)Nc2cc(S(=O)(=O)N3CCCCC3)ccc2C)c1C,11.4% (active)
15,Cc1cccc(NC(=S)N(CCN(C)C)C(C)c2ccco2)c1 (configuration not stated),-0.2% (inactive)
16,CC(=O)c1c(C)[nH]c(C(=O)OCC(=O)Nc2sc3c(c2C#N)CCCC3)c1C,-7.9% (inactive)
17,CCOc1ccc(CCNC(=O)COC(=O)CCS(=O)(=O)c2ccc(C)cc2)cc1OCC,9.85% (active)
18,O=C(CNC(=O)c1ccc(Br)o1)NCC1CCCO1 (configuration not stated),-1.19% (inactive)
19,C#CCN([C@H](C(=O)OC)C(C)CC)S(=O)(=O)c1ccccc1Br (some centres not stated),-0.23% (inactive)
20,CN(CC(=O)Nc1ccccc1Cl)C(=O)COc1cccc2c1OC(C)(C)C2,11.8% (active)
21,O=[N+]([O-])c1cc(C(F)(F)F)ccc1NN=C1CCCC1,11.1% (active)
22,O=C(CCCCCN1C(=O)C2C3C=CC(C3)C2C1=O)Nc1ccccc1 (configuration not stated),4.2% (inactive)
23,COc1ccc(Cn2ccc3ccc(-c4ccc5ccn(Cc6ccccc6C)c5c4)cc32)cc1,-65% (inactive)
24,O=CN1CCN(C(=O)c2ccc3c(c2)OCO3)CC1,0.54% (inactive)
25,CCOC(=O)N1CCN(C(=O)C[C@@H]2C(=O)N(CCc3ccc(Cl)cc3)C3=CCCC[C@]32C(=O)OCC)CC1,2.91% (inactive)
26,COC(=O)c1ccccc1NC(=O)CSc1n[nH]c(-c2ccncc2)n1,1.06% (inactive)

row,SMILES,inhibition
1,COc1ccc2c(C(C)c3ccc(N)cc3)cn(C)c2c1 (configuration not stated),3.03% (inactive)
2,CS(=O)(=O)N(Cc1ccc(Cl)cc1)c1ccc(C(=O)NCCSCc2ccco2)cc1,9.72% (active)
3,Clc1ccc(-n2c(COc3ccccc3)nnc2SCc2nc3ccccc3[nH]2)cc1,-0.91% (inactive)
4,O=C(NCc1ccc(F)cc1F)[C@@H]1CCCN1C(=O)[C@@H]1CCCN1C(=O)c1cccc(Cl)c1,11% (active)
5,CCC[C@H]1C(=O)CC[C@@]23CCCN2C(=O)CCC[C@@H]13,-1.51% (inactive)
6,O=C(NC1CCC1)c1ccc(C#Cc2cccc(F)c2)c[n+]1[O-],-0.74% (inactive)
7,Cc1cccc(NS(=O)(=O)c2ccc(C)c(C(=O)NCC(c3ccccc3)N(C)C)c2)c1 (configuration not stated),2.63% (inactive)
8,O=C(NNC(=O)C1C2CCC(C2)C1C(=O)O)c1ccc(Cl)cc1 (configuration not stated),1.22% (inactive)
9,CCCCC(=O)N[C@@H]1CC[C@@]23CCCN2C(=O)CCC[C@H]3[C@H]1C,0.85% (inactive)
10,O=C(Nc1ccc(Br)cc1)C1CCC(=O)N1Cc1ccccc1Cl (configuration not stated),9.91% (active)
11,CSc1ccc(C#N)cc1NC(=O)c1ccc(Cl)cc1,-1.63% (inactive)
12,CCCCn1c(CN2CCN(CCO)CC2)nc2ccccc21,0.96% (inactive)
13,CCOC(=O)Nc1ccc(S(=O)(=O)N(C)C(C)C)cc1,0.75% (inactive)
14,CCOC(=O)C1CCN(C(=O)C(C)(C)NC(=O)Nc2ccccc2Cl)CC1,0.94% (inactive)
15,N#Cc1cccc(NC(=O)c2cc(C3CCCCN3C(=O)CCc3ccccc3)on2)c1 (configuration not stated),5.27% (inactive)
16,Cc1ccc(Cn2cc(CN3[C@@H](C)COc4cc(Br)ccc4S3(=O)=O)nn2)cc1,0.13% (inactive)
17,O=c1c2ccccc2c(-c2ccccc2)nn1-c1ccccn1,2.78% (inactive)
18,CC(C)(C)c1ccc(CSc2nnc(-c3cccs3)o2)cc1,0.5% (inactive)
19,CC(C)CCn1cnc2c1c(=O)n(CC(=O)NC(N)=O)c(=O)n2Cc1ccccc1,2.87% (inactive)
20,COc1cccc(N(C)C(=O)[C@@H](C)[C@@H](O)c2ccc3ccccc3c2)c1,-0.17% (inactive)
21,O=C(CSc1nc2ccccc2n1Cc1ccccc1)NNC(=S)Nc1ccccc1,3.11% (inactive)
22,C=CC1=C(C(=O)O)N2C(=O)[C@@H](NC(=O)/C(=N/OCC(=O)O)c3csc(N)n3)[C@H]2SC1,22.2% (active)
23,CCn1c(SCC(=O)N/N=C/c2ccccc2OCC(=O)O)nnc1-c1ccc(C(C)(C)C)cc1,-0.82% (inactive)
24,CN(C(=O)c1cccc(NC(=O)Cc2cccc(NC(=O)C3CCCN(C(=O)C4CC4)C3)c2)c1)C1CCC1 (configuration not stated),0.32% (inactive)
25,O=C(NCc1cccnc1)c1cc(C2CCCN(C(=O)CCCc3ccccc3)C2)on1 (configuration not stated),3.28% (inactive)
26,CC1(C)CC(=O)C=C(NCCCN2CCCC2=O)C1,1.47% (inactive)

row,SMILES,inhibition
1,CCCC1CCC2(CCCN2CCOC(=O)NCc2ccccc2)CC1 (configuration not stated),2.03% (inactive)
2,CC(=O)OC12CCCN(C1)/C(=C/c1ccncc1)C2 (configuration not stated),-7.4% (inactive)
3,C[C@@H]1COc2cccc(N3CCCC3)c2S(=O)(=O)N1C,-3.06% (inactive)
4,COc1ccc(-n2c(SCC(=O)Nc3ccc4c(c3)OCCO4)nnc2-c2ccc(Cl)cc2)cc1,2.18% (inactive)
5,C=CCN1C(=O)[C@H](CC(=O)N2CCN(C(=O)OCC)CC2)[C@@]2(C(=O)OCC)CCCC=C12,0.46% (inactive)
6,O=C(Cn1cc(/C=N/NC(=O)c2cccc(C(F)(F)F)c2)c2ccccc21)Nc1ccc(F)cc1,-0.8% (inactive)
7,CCC(=O)c1c(CC)c2n3c1=CC[C@H]3CC(Br)C=2 (some centres not stated),-6.13% (inactive)
8,C=CCn1c(SCC(N)=O)nnc1-c1ccccc1OC,1.51% (inactive)
9,Cc1nc(COc2cccc(Cl)c2)sc1C(=O)/C=C/N(C)C,-0.19% (inactive)
10,CCOC(=O)[C@@]12CN(C(=O)OC(C)(C)C)CC=C1N(Cc1ccc(OC)cc1)C(=O)[C@H]2CC(=O)NCc1ccc(OC)c(OC)c1,2.04% (inactive)
11,CN(C(=O)c1cccc(NC(=O)Cc2ccc(NC(=O)C3CCN(C(=O)C4CCCCC4)CC3)cc2)c1)C1CCC1,1.78% (inactive)
12,Cc1ccc(S(=O)(=O)N2CCN(C(=O)Cc3sc(C)nc3-c3ccc(F)cc3)CC2)c(C)c1,-4.71% (inactive)
13,COc1cccc(C(=O)CC(=O)C(=O)Nc2ccc([N+](=O)[O-])cc2C)c1,-0.82% (inactive)
14,CCOC(=O)N1CCC(NC(=O)Cc2cn(C)c3ccccc23)CC1,2.53% (inactive)
15,CCc1c(C)n([O-])c2c([n+]1=O)CCCCC2,11% (active)
16,Cc1ccccc1NC(=O)C1CCN(c2ncccn2)CC1,-3.53% (inactive)
17,Cc1ccc(S(=O)(=O)NC(=O)COc2ccccc2C)cc1,-1.05% (inactive)
18,CCc1cc(C(=O)c2ccc(OC)cc2)c(NC(=O)CN2CCN(C)CC2)s1,-5.73% (inactive)
19,COCCCNC(=O)C[C@H]1C[C@@]2(C(=O)OC)C(=C[C@H](C(C)(C)C)O[C@@H]2C)N(Cc2ccc(Cl)cc2Cl)C1=O,1.11% (inactive)
20,O=C(Nc1ccccc1)N1CCN(Cc2nc3ccccc3c(=O)[nH]2)CC1,-0.51% (inactive)
21,Cc1ccc(NC(=S)N(Cc2ccco2)C(C)c2cccs2)cc1 (configuration not stated),9.84% (active)
22,Cc1c(C(=O)c2cccc([N+](=O)[O-])c2)c2ccccn2c1CCC#N,11.7% (active)
23,CC1(C)CC(=O)C=C(NCCN2CCNCC2)C1,10.7% (active)
24,COC(=O)[C@H](C(C)C)N(CCCc1cn(Cc2ccccc2)nn1)S(=O)(=O)c1ccc(F)cc1Br,0.35% (inactive)
25,COC(=O)N(C)C[C@@H]1OCc2cnnn2CCCC(=O)N([C@@H](C)CO)C[C@@H]1C,14.2% (active)
